# Experimental data taken from PubChem BioAssay AID1159580 (chemical genetic matrix, 2015).
# Several values for one entry are separate records, joined by “and”; a condition that tells them apart may be missing. Equal entries are not always repeated. About 2,000 (36%) of roughly 5,500 compounds were called active. About 18% were inconclusive and are not listed. The list shows a part of the results. Values without a mark were called inactive. Rule as the data show it: active = normalized growth mostly below about 0.91 (no sharp cut-off); inconclusive = no clear call, values can overlap the other calls; inactive = mostly above about 0.92.
# Assay: chemical genetic growth profiling, strain panel (AID 1159580);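 also: tested at 20 µM; growth read once vehicle control cultures reached saturation at 30 °C; 1 = growth at the plate median or of vehicle wells; lower values mean less growth of the strain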
# Conditions: growth OD
smiles,measurement,setting,value
CCC1(c2ccc(N)cc2)CCC(=O)NC1=O (stereo not drawn),normalized growth,"S. cerevisiae deletion strains, locus YJR075W, strain HOC1, hits give low values",0.998
same,normalized growth,"S. cerevisiae deletion strains, locus YKL009W, strain mrt4, hits give low values",1.01
same,normalized growth,"S. cerevisiae deletion strains, locus YKL068W, hits give low values",1
same,normalized growth,"S. cerevisiae deletion strains, locus YKL085W, strain MDH1 (second series), hits give low values",1
same,normalized growth,"S. cerevisiae deletion strains, locus YKL085W, strain MDH1, hits give low values",1
same,normalized growth,"S. cerevisiae deletion strains, locus YKL160W, strain elf1, hits give low values",0.939
same,normalized growth,"S. cerevisiae deletion strains, locus YKR001C, strain vps1, hits give low values",0.995
same,normalized growth,"S. cerevisiae deletion strains, locus YKR026C, strain gcn3, hits give low values",0.961
same,normalized growth,"S. cerevisiae deletion strains, locus YKR091W, strain srl3, hits give low values",0.977
same,normalized growth,"S. cerevisiae deletion strains, locus YLL001W, strain dnm1, hits give low values",0.903
same,normalized growth,"S. cerevisiae deletion strains, locus YLL026W, hits give low values",0.956
same,normalized growth,"S. cerevisiae deletion strains, locus YLL041C, strain sdh2, hits give low values",0.968
same,normalized growth,"S. cerevisiae deletion strains, locus YLR027C, strain aat2, hits give low values",0.94
same,normalized growth,"S. cerevisiae deletion strains, locus YLR039C, strain RIC1, hits give low values",1.02
same,normalized growth,"S. cerevisiae deletion strains, locus YLR058C, strain SHM2, hits give low values",1.01
same,normalized growth,"S. cerevisiae deletion strains, locus YLR102C, strain apc9, hits give low values",0.992
same,normalized growth,"S. cerevisiae deletion strains, locus YLR113W, strain HOG1, hits give low values",1.06
same,normalized growth,"S. cerevisiae deletion strains, locus YLR221C, strain rsa3, hits give low values",0.99
same,normalized growth,"S. cerevisiae deletion strains, locus YLR258W, strain gsy2, hits give low values",0.992
same,normalized growth,"S. cerevisiae deletion strains, locus YLR262C, strain YPT6 (second series), hits give low values",0.999
same,normalized growth,"S. cerevisiae deletion strains, locus YLR262C, strain YPT6, hits give low values",1.03
same,normalized growth,"S. cerevisiae deletion strains, locus YLR268W, strain sec22, hits give low values",1.01
same,normalized growth,"S. cerevisiae deletion strains, locus YLR320W, strain mms22, hits give low values",0.978
same,normalized growth,"S. cerevisiae deletion strains, locus YLR330W, strain CHS5, hits give low values",1.01
same,normalized growth,"S. cerevisiae deletion strains, locus YLR342W, strain FKS1 (second series), hits give low values",1.02
same,normalized growth,"S. cerevisiae deletion strains, locus YLR342W, strain FKS1, hits give low values",0.926
same,normalized growth,"S. cerevisiae deletion strains, locus YLR357W, strain rsc2, hits give low values",0.917
same,normalized growth,"S. cerevisiae deletion strains, locus YLR370C, strain arc18, hits give low values",0.969
same,normalized growth,"S. cerevisiae deletion strains, locus YLR371W, strain rom2, hits give low values",0.997
same,normalized growth,"S. cerevisiae deletion strains, locus YLR384C, strain iki3, hits give low values",0.972
same,normalized growth,"S. cerevisiae deletion strains, locus YLR418C, strain cdc73, hits give low values",1
same,normalized growth,"S. cerevisiae deletion strains, locus YML016C, strain PPZ1, hits give low values",1.01
same,normalized growth,"S. cerevisiae deletion strains, locus YML032C, strain rad52, hits give low values",1
same,normalized growth,"S. cerevisiae deletion strains, locus YML120C, strain ndi1, hits give low values",0.93
same,normalized growth,"S. cerevisiae deletion strains, locus YML124C, strain tub3, hits give low values",0.985
same,normalized growth,"S. cerevisiae deletion strains, locus YMR058W, strain fet3, hits give low values",0.944
same,normalized growth,"S. cerevisiae deletion strains, locus YMR078C, strain ctf18, hits give low values",0.997
same,normalized growth,"S. cerevisiae deletion strains, locus YMR125W, strain sto1, hits give low values",0.988
same,normalized growth,"S. cerevisiae deletion strains, locus YMR129W, hits give low values",0.969
same,normalized growth,"S. cerevisiae deletion strains, locus YMR205C, strain PFK2, hits give low values",1
same,normalized growth,"S. cerevisiae deletion strains, locus YMR223W, strain ubp8, hits give low values",0.993
same,normalized growth,"S. cerevisiae deletion strains, locus YMR231W, strain pep5, hits give low values",0.973
same,normalized growth,"S. cerevisiae deletion strains, locus YMR263W, strain SAP30, hits give low values",1
same,normalized growth,"S. cerevisiae deletion strains, locus YMR307W, strain GAS1, hits give low values",0.942
same,normalized growth,"S. cerevisiae deletion strains, locus YNL067W, strain RPL9B, hits give low values",0.997
same,normalized growth,"S. cerevisiae deletion strains, locus YNL071W, strain lat1, hits give low values",0.986
same,normalized growth,"S. cerevisiae deletion strains, locus YNL128W, strain TEP1, hits give low values",1.01
same,normalized growth,"S. cerevisiae deletion strains, locus YNL153C, strain GIM3, hits give low values",1.02
same,normalized growth,"S. cerevisiae deletion strains, locus YNL175C, strain NOP13, hits give low values",0.992
same,normalized growth,"S. cerevisiae deletion strains, locus YNL183C, strain NPR1, hits give low values",0.974
same,normalized growth,"S. cerevisiae deletion strains, locus YNL197C, strain WHI3, hits give low values",0.987
same,normalized growth,"S. cerevisiae deletion strains, locus YNL209W, strain ssb2, hits give low values",0.997
same,normalized growth,"S. cerevisiae deletion strains, locus YNL224C, strain SQS1, hits give low values",1.02
same,normalized growth,"S. cerevisiae deletion strains, locus YNL233W, strain BNI4, hits give low values",0.994
same,normalized growth,"S. cerevisiae deletion strains, locus YNL248C, strain rpa49, hits give low values",0.955
same,normalized growth,"S. cerevisiae deletion strains, locus YNL250W, strain rad50, hits give low values",1
same,normalized growth,"S. cerevisiae deletion strains, locus YNL271C, strain bni1, hits give low values",0.995
same,normalized growth,"S. cerevisiae deletion strains, locus YNL298W, strain CLA4, hits give low values",0.992
same,normalized growth,"S. cerevisiae deletion strains, locus YNL307C, strain MCK1, hits give low values",0.999
same,normalized growth,"S. cerevisiae deletion strains, locus YNL322C, strain KRE1 (second series), hits give low values",0.973
same,normalized growth,"S. cerevisiae deletion strains, locus YNL322C, strain KRE1, hits give low values",0.996 and 1.02
same,normalized growth,"S. cerevisiae deletion strains, locus YNR049C, strain mso1, hits give low values",0.971
same,normalized growth,"S. cerevisiae deletion strains, locus YNR052C, strain pop2, hits give low values",0.988
same,normalized growth,"S. cerevisiae deletion strains, locus YOL012C, strain htz1",0.83
same,normalized growth,"S. cerevisiae deletion strains, locus YOL147C, strain pex11, hits give low values",0.999
same,normalized growth,"S. cerevisiae deletion strains, locus YOR001W, strain rrp6, hits give low values",0.934
same,normalized growth,"S. cerevisiae deletion strains, locus YOR061W, strain CKA2, hits give low values",1.02
same,normalized growth,"S. cerevisiae deletion strains, locus YOR069W, strain VPS5, hits give low values",1
same,normalized growth,"S. cerevisiae deletion strains, locus YOR070C, strain gyp1, hits give low values",0.987
same,normalized growth,"S. cerevisiae deletion strains, locus YOR080W, strain dia2, hits give low values",0.958
same,normalized growth,"S. cerevisiae deletion strains, locus YOR083W, strain WHI5 (second series), hits give low values",1.02
same,normalized growth,"S. cerevisiae deletion strains, locus YOR083W, strain WHI5, hits give low values",0.922
same,normalized growth,"S. cerevisiae deletion strains, locus YOR106W, strain vam3, hits give low values",0.899
same,normalized growth,"S. cerevisiae deletion strains, locus YOR136W, strain idh2, hits give low values",0.983
same,normalized growth,"S. cerevisiae deletion strains, locus YOR144C, strain elg1, hits give low values",1
same,normalized growth,"S. cerevisiae deletion strains, locus YOR184W, strain ser1, hits give low values",1.02
same,normalized growth,"S. cerevisiae deletion strains, locus YOR231W, strain MKK1, hits give low values",1.05
same,normalized growth,"S. cerevisiae deletion strains, locus YOR265W, strain rbl2, hits give low values",0.966
same,normalized growth,"S. cerevisiae deletion strains, locus YOR270C, strain vph1, hits give low values",0.977
same,normalized growth,"S. cerevisiae deletion strains, locus YOR290C, strain snf2, hits give low values",0.995
same,normalized growth,"S. cerevisiae deletion strains, locus YOR316C, strain cot1, hits give low values",0.996
same,normalized growth,"S. cerevisiae deletion strains, locus YPL051W, strain arl3, hits give low values",0.962
same,normalized growth,"S. cerevisiae deletion strains, locus YPL078C, strain atp4, hits give low values",0.89 (active)
same,normalized growth,"S. cerevisiae deletion strains, locus YPL106C, strain sse1, hits give low values",1
same,normalized growth,"S. cerevisiae deletion strains, locus YPL240C, strain hsp82, hits give low values",0.983
same,normalized growth,"S. cerevisiae deletion strains, locus YPL241C, strain CIN2, hits give low values",1 and 1.01
same,normalized growth,"S. cerevisiae deletion strains, locus YPL256C, strain CLN2, hits give low values",1.07
same,normalized growth,"S. cerevisiae deletion strains, locus YPR119W, strain clb2, hits give low values",0.991
same,normalized growth,"S. cerevisiae deletion strains, locus YPR141C, strain kar3, hits give low values",1
same,normalized growth,"S. cerevisiae deletion strains, locus YPR163C, strain tif3, hits give low values",1
same,normalized growth,"S. cerevisiae deletion strains, locus YPR167C, strain met16, hits give low values",0.997
same,normalized growth,"S. cerevisiae deletion strains, strain wtn01, hits give low values",0.985
same,normalized growth,"S. cerevisiae strains, strain wild type, hits give low values",1.01
